# Source: PubChem BioAssay (NCI)
# About 79,000 compounds went through this panel and 15% of them were active in at least one assay; those are over-represented in the sample as a whole. Values without a mark were called inactive. Active and inactive are the calls of the source. No stated cut-off is given here; in the data, active means growth inhibition above about 70%; inactive means the rest.
# Tests used:
# [1] = NCI Yeast Anticancer Drug Screen. Data for the wt1 strain (AID 149);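 further: 0% = growth of vehicle-treated wt1 cultures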; conditions: S. cerevisiae wt1 strain (SPY 50644) growth inhibition, stronger effect = higher value
# In short: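 Each compound is tested on wt1 yeast and the loss of growth versus vehicle gives the inhibition value.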
# [2] = NCI Yeast Anticancer Drug Screen. Data for the rad50EPP+ strain (AID 151);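 further: 0% = growth of vehicle-treated control cultures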; conditions: S. cerevisiae rad50 mutant strain, stronger effect = higher value
# In short: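 Read-out is yeast growth inhibition relative to vehicle; cells used were the rad50EPP+ strain.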
# [3] = NCI Yeast Anticancer Drug Screen. Data for the rad50 strain (AID 155);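 further: 0% = growth of vehicle-only cultures of the same strain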; conditions: S. cerevisiae rad50 strain growth inhibition, stronger effect = higher value
# In short: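 Vehicle-treated cultures provide the reference for the growth inhibition reported for compound-exposed, repair-deficient yeast.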
# [4] = NCI Yeast Anticancer Drug Screen. Data for the mec2-1 strain (AID 157); conditions: S. cerevisiae mec2-1 strain, stronger effect = higher value
# In short: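 Using mec2-1 yeast: add compound, measure growth, express inhibition versus vehicle-treated cultures.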
# [5] = NCI Yeast Anticancer Drug Screen. Data for the rad14 strain (AID 159);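 further: 0% = growth of vehicle-treated control cultures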; conditions: S. cerevisiae rad14 strain growth inhibition, stronger effect = higher value
# In short: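 Inhibition of growth is reported for a repair-deficient yeast mutant following compound treatment, calculated relative to cultures that received vehicle.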
# [6] = NCI Yeast Anticancer Drug Screen. Data for the sgs1 mgt1 strain (AID 161);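 further: 0% = growth of cultures given vehicle only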; conditions: S. cerevisiae sgs1 mgt1 strain, stronger effect = higher value
# In short: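 Percent growth inhibition was derived by comparing compound-exposed mutant yeast with vehicle-exposed cultures. The strain carries alterations in DNA damage repair.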
# [7] = NCI Yeast Anticancer Drug Screen. Data for the CLN2oe strain (AID 163);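 further: 0% = growth of vehicle-only control cultures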; conditions: S. cerevisiae CLN2oe strain, stronger effect = higher value
# In short: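 Whole-cell yeast growth assay. A strain engineered for altered cell-cycle control received compound, and inhibition relative to vehicle-treated cultures was recorded.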
# [8] = NCI Yeast Anticancer Drug Screen. Data for the cln2 rad14 strain (AID 165);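 further: 0% = growth equal to vehicle treated cultures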; conditions: S. cerevisiae cln2 rad14 strain, stronger effect = higher value
# In short: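 Yeast strain cln2 rad14, bearing defects in cell cycle control and DNA repair, serves as the test system; values reflect growth inhibition compared with vehicle.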
# [9] = NCI Yeast Anticancer Drug Screen. Data for the bub3 strain (AID 167); conditions: S. cerevisiae bub3 mutant strain, stronger effect = higher value
# In short: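 Mutant yeast screening strain plus compound; vehicle-treated cultures serve as the 0% inhibition reference.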
# [10] = NCI Yeast Anticancer Drug Screen. Data for the wt2 strain (AID 169); conditions: S. cerevisiae wt2 strain growth inhibition, stronger effect = higher value
# In short: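 Treated yeast vs. vehicle-treated yeast: growth inhibition determined.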
# [11] = NCI Yeast Anticancer Drug Screen. Data for the mlh1 strain (AID 171);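 further: 0% = growth of vehicle-treated control cultures of the same strain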; conditions: S. cerevisiae mlh1 strain growth inhibition, stronger effect = higher value
# In short: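 A yeast strain with a defined genetic lesion serves as the test organism. Cultures receive compound or vehicle, and growth is measured.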
# [12] = NCI Yeast Anticancer Drug Screen. Data for the sgs1 strain (AID 173);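 further: 0% = growth of vehicle-only control cultures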; conditions: S. cerevisiae sgs1 mutant, stronger effect = higher value
# In short: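 A genetically defined yeast mutant is incubated with the test compound, and its growth is compared to that of the same strain given vehicle.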
# [13] = NCI Yeast Anticancer Drug Screen. Data for the mlh1 rad18 strain (AID 175); conditions: S. cerevisiae mlh1 rad18 strain growth inhibition, stronger effect = higher value
# In short: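 Steps: expose repair-defective yeast to compound; measure growth; express inhibition against vehicle-treated controls.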
# [14] = NCI Yeast Anticancer Drug Screen. Data for the rad18 strain (AID 177); conditions: S. cerevisiae rad18 mutant growth inhibition, stronger effect = higher value
# In short: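 Measured value is growth inhibition of a yeast strain bearing a DNA repair alteration, referenced to vehicle-treated cells.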
# [15] = at 5.0 µM (retest, dose inferred, filed as 0.5)
# [16] = at 50.0 µM (retest, dose inferred, filed as 5.0)
smiles,measurement,setting,value
N#C/C(=C/N1C(=O)/C(=C/c2ccc([N+](=O)[O-])cc2)SC1=S)c1nc2ccccc2s1,growth inhibition,[1]; at 1.2 µM,4%
same,growth inhibition,[1]; at 3.7 µM,5%
same,growth inhibition,[1]; at 11.0 µM,7%
same,growth inhibition,[1]; at 33.0 µM,18%
same,growth inhibition,[1]; at 100.0 µM,59%
same,growth inhibition,[2]; at 1.2 µM,19%
same,growth inhibition,[2]; at 3.7 µM,45%
same,growth inhibition,[2]; at 11.0 µM,69%
same,growth inhibition,[2]; at 33.0 µM,86% (active)
same,growth inhibition,[2]; at 100.0 µM,87% (active)
same,growth inhibition,[3]; at 1.2 µM,-2%
same,growth inhibition,[3]; at 3.7 µM,-6%
same,growth inhibition,[3]; [15],-4%
same,growth inhibition,[3]; at 11.0 µM,0%
same,growth inhibition,[3]; at 33.0 µM,40%
same,growth inhibition,[3]; [16],23%
same,growth inhibition,[3]; at 50.0 µM,87.3% (active)
same,growth inhibition,[3]; at 100.0 µM,79% (active)
same,growth inhibition,[4]; at 1.2 µM,9%
same,growth inhibition,[4]; at 3.7 µM,11%
same,growth inhibition,[4]; [15],-1%
same,growth inhibition,[4]; at 11.0 µM,18%
same,growth inhibition,[4]; at 33.0 µM,34%
same,growth inhibition,[4]; [16],16%
same,growth inhibition,[4]; at 50.0 µM,81.7% (active)
same,growth inhibition,[4]; at 100.0 µM,67%
same,growth inhibition,[5]; at 1.2 µM,3%
same,growth inhibition,[5]; at 3.7 µM,4%
same,growth inhibition,[5]; at 11.0 µM,13%
same,growth inhibition,[5]; at 33.0 µM,40%
same,growth inhibition,[5]; at 100.0 µM,84% (active)
same,growth inhibition,[6]; [15],7%
same,growth inhibition,[6]; [16],48%
same,growth inhibition,[6]; at 50.0 µM,85.6% (active)
same,growth inhibition,[7]; at 1.2 µM,8%
same,growth inhibition,[7]; at 3.7 µM,-1%
same,growth inhibition,[7]; at 11.0 µM,3%
same,growth inhibition,[7]; at 33.0 µM,16%
same,growth inhibition,[7]; at 100.0 µM,55%
same,growth inhibition,[8]; [15],-16%
same,growth inhibition,[8]; [16],30%
same,growth inhibition,[8]; at 50.0 µM,61.1%
same,growth inhibition,[9]; at 1.2 µM,-2%
same,growth inhibition,[9]; at 3.7 µM,4%
same,growth inhibition,[9]; [15],-18%
same,growth inhibition,[9]; at 11.0 µM,9%
same,growth inhibition,[9]; at 33.0 µM,26%
same,growth inhibition,[9]; [16],34%
same,growth inhibition,[9]; at 50.0 µM,86% (active)
same,growth inhibition,[9]; at 100.0 µM,63%
same,growth inhibition,[10]; at 1.2 µM,1%
same,growth inhibition,[10]; at 3.7 µM,4%
same,growth inhibition,[10]; at 11.0 µM,8%
same,growth inhibition,[10]; at 33.0 µM,31%
same,growth inhibition,[10]; at 100.0 µM,75% (active)
same,growth inhibition,[11]; at 1.2 µM,5%
same,growth inhibition,[11]; at 3.7 µM,6%
same,growth inhibition,[11]; at 11.0 µM,13%
same,growth inhibition,[11]; at 33.0 µM,37%
same,growth inhibition,[11]; at 100.0 µM,82% (active)
same,growth inhibition,[12]; at 1.2 µM,11%
same,growth inhibition,[12]; at 3.7 µM,18%
same,growth inhibition,[12]; at 11.0 µM,30%
same,growth inhibition,[12]; at 33.0 µM,61%
same,growth inhibition,[12]; at 100.0 µM,82% (active)
same,growth inhibition,[13]; [15],13%
same,growth inhibition,[13]; [16],55%
same,growth inhibition,[13]; at 50.0 µM,87.8% (active)
same,growth inhibition,[14]; at 1.2 µM,19%
same,growth inhibition,[14]; at 3.7 µM,33%
same,growth inhibition,[14]; at 11.0 µM,48%
same,growth inhibition,[14]; at 33.0 µM,69%
same,growth inhibition,[14]; at 100.0 µM,82% (active)
